Results filed as inconclusive are left out. A call without a number means that no potency is given here. Active and inactive are the calls of the source. Calls come from the whole dose curve; as a rule, active = well fitted inhibition curve with a large enough effect; inconclusive = small, poorly fitted or top-dose-only effect; inactive = flat fitted curve, though single readings scatter.

This assay relates to Zika virus NS2B-NS3 protease. In words: Primary screen GU AMC qHTS for Zika virus inhibitors (AID 1347154). Note: nearly all actives have a fitted effect of over 70% in size. The settings on record: Zika NS2B-NS3 unlinked protease, AMC fluorogenic substrate; series mostly up to 54.1 µM. From the text: Avindra Nath, Ph.D., National Institute of Neurological Disorders and Stroke (NINDS), Bethesda, MD
Radhakrishnan Padmanabhan, Ph.D., Georgetown University (GU), Washington D.C.
Zika Virus causes congenital defects, including microcephaly and is associated with Guillain-Barre syndrome, eningoencephalitis and myelitis in infected adult. […] Using a target-based approach, we hope to establish a screening paradigm to uncover novel, cell-active NS2B-NS3 protease (Zika Virus) specific inhibitors from NCATS' collection of small molecules using qHTS.
Early Translation Branch (ETB)
National Center for Advancing Translational Sciences (NCATS), Rockville, MD
National Institute of Health (NIH), Bethesda, Maryland
Padmanabhan lab provided the NS2B hydrophilic domain and NS3 protease domain in a noncovalent complex used for the unlinked assay. Control compound aprotinin is obtained from Thermo Scientific (#78432; Waltham, Massachusetts). NS2B-NS3 AMC substrate (Bz-Nle-Lys-Arg-Arg-AMC; Nle-KRR-AMC) purchased from Bachem (#I-1995; Torrance, CA). Ac-VKTGKR-AMC purchased from Genscript or Bachem, Ac-FAAGKR-AMC purchased from Genscript, Ac-GLVKRR-AMC purchased from Genscript, Ac-LKKR-AMC purchased from Genscript.
GU AMC unlinked NS2B-NS3 protease qHTS protocol
Briefly, 3 microL of Zika virus unlinked NS2B-NS3 protease (25 nM for linked final concentration), in assay buffer (10 mM Tris-HCl pH 8.0 with 0.01% Tween 20) was dispensed into a 1,536-well solid-bottom black plate (Greiner Bio One, Monroe, NC). […] Plates were then read immediately on a ViewLux High-throughput CCD imager (PerkinElmer, Waltham, MA) equipped with standard UV fluorescence optics (340(30) nm excitation, 450(20) nm emission) then incubated (room temperature, protected from light) for 15 minutes (~20% conversion). The change in fluorescence intensity over the 15-minute reaction period was normalized against no-inhibitor and no-enzyme controls and the resulting percent inhibition data were fitted to a 4-parameter Hill equation. Aprotinin was used as the intraplate control.
Background: qHTS replaces the single test concentration by a dilution series.
`Cc1ccc(Nc2cc(-c3cccc(N4C(=O)c5ccccc5C4=O)c3)ncn2)cc1NS(C)(=O)=O`: the Potency entry was “inactive”.
The entry for `O=c1cc(-c2ccccc2)oc2cc(O)c(O)c(O)c12` is “inactive”.
The entry for `O=c1[nH]cnc2c1ncn2[C@H]1CC[C@@H](CO)O1` is “inactive”; for `CC(C)C(=O)Oc1ccc(CO)cc1[C@H](CCN(C(C)C)C(C)C)c1ccccc1` it is “inactive”.
The entry for `NC(=O)c1cnc(-c2ccc(C3(N)CCC3)cc2)c(-c2ccccc2)c1` is “inactive”; for `NC[C@@H]1O[C@@H](O[C@H]2[C@@H](O)[C@H](O[C@@H]3[C@@H](O)[C@@H](N)C[C@H](N)[C@H]3O[C@H]3O[C@H](CN)[C@@H](O)[C@@H](O)[C@H]3N)O[C@H]2CO)[C@H](N)[C@@H](O)[C@@H]1O` it is “inactive”; for `Cc1cccc(C)c1OCC(C)N` (stereo not given) it is “inactive”.
In the case of `CC(C)C(C)C=CC(C)C1CCC2C3=CC=C4CC(O)CCC4(C)C3CCC21C` (stereo not given), the Potency entry was “inactive”.
To `CC#CCn1c(N2CCC[C@@H](N)C2)nc2c1c(=O)n(Cc1nc(C)c3ccccc3n1)c(=O)n2C` belongs “inactive”.
To `COCCOc1nc(-c2ccc(Cl)c(Cl)c2)n(-c2ccc(NC(=O)CCl)cc2)n1` belongs “inactive”; to `O=C(O)c1cc(-c2ccccc2)nc2ccccc12`, “inactive”.
The entry for `Nc1ncnc2c1nc(Cl)n2[C@@H]1O[C@H](CO)[C@@H](O)[C@@H]1O` is “inactive”; for `Cc1c(O)cccc1C(=O)N[C@@H](CSc1ccccc1)[C@H](O)CN1C[C@H]2CCCC[C@@H]2C[C@@H]1C(=O)NC(C)(C)C` it is “inactive”; for `CO[C@H]1C[C@@H]2CC[C@@H](C)[C@@](O)(O2)C(=O)C(=O)N2CCCC[C@@H]2C(=O)O[C@H]([C@H](C)C[C@@H]2CC[C@H](OCCO)[C@H](OC)C2)CC(=O)[C@H](C)C=C(C)[C@@H](O)[C@@H](OC)C(=O)[C@H](C)C[C@H](C)C=CC=CC=C1C` it is “inactive”.
In the case of `CC1=C(/C=C/C(C)=C/C=C/C(C)=C/C(=O)Nc2ccc(O)cc2)C(C)(C)CCC1`, the Potency result was “inactive”.
The entry for `CC(C)[C@H](CO)Nc1nc(Nc2ccc(C(=O)O)c(Cl)c2)c2ncn(C(C)C)c2n1` is “inactive”; for `O=c1cc(CN2CCOCC2)occ1OCCCCCSc1ccnc2cc(C(F)(F)F)ccc12` it is “inactive”.
To `CC(C)NCC(O)COc1cccc2[nH]ccc12` (stereo not given) belongs “inactive”; to `NC(N)=Nc1nc(CSCC/C(N)=N/S(N)(=O)=O)cs1`, “inactive”; to `O=C(Nc1ccccc1-c1cn2c(CN3CCNCC3)csc2n1)c1cnc2ccccc2n1`, “inactive”.
The entry for `O=C(O)CCc1nc(-c2ccccc2)c(-c2ccccc2)o1` is “inactive”; for `CC[C@@H]1C=C(C)C[C@H](C)C[C@H](OC)[C@H]2O[C@@](O)(C(=O)C(=O)N3CCCC[C@@H]3C(=O)O[C@H](C(C)=C[C@@H]3CC[C@H](Cl)[C@H](OC)C3)[C@H](C)[C@@H](O)CC1=O)[C@H](C)C[C@H]2OC` it is “inactive”.
For the compound `C[C@H](NC(=O)c1sccc1OCc1ccc(Cl)cc1)c1ccccc1`, the Potency result is “inactive”.
To `CC(C)(C)C(=O)Oc1ccc2c(c1)nc(NC(=O)c1cccc([N+](=O)[O-])c1)n2CCCO` belongs “inactive”; to `Cn1cc(C=C2C(=O)Nc3cccnc32)c2ccccc21`, “inactive”; to `Clc1ccc(-c2nc3sccn3c2C=NOCc2ccc(Cl)c(Cl)c2)cc1`, “inactive”.
`CCCNC(=O)NS(=O)(=O)c1ccc(Cl)cc1`: the Potency result is “inactive”.
The entry for `CCC(=O)NC[C@H](Cc1ccc(OCCc2nc(-c3ccccc3)oc2C)cc1)NC(C)=CC(=O)c1ccc(C(F)(F)F)cc1` is “inactive”; for `CS(=O)(=O)N(Cc1ccco1)CC(O)Cn1c2ccccc2c2ccccc21` (stereo not given) it is “inactive”.
To `COc1ncc(-c2ccc3nccc(-c4ccnnc4)c3c2)cc1NS(=O)(=O)c1ccc(F)cc1F` belongs “inactive”; to `O=C(Nc1cc(Cl)cc2c1[nH]c1cnccc12)c1cccnc1`, “inactive”; to `O=c1c(-c2ccc(O)cc2)coc2cc(OC3O[C@H](CO)[C@H](O)[C@H](O)[C@H]3O)cc(O)c12` (stereo not given in full), “inactive”.
To `CC(=O)Nc1ccc([C@H](C)C(=O)Nc2ncc(C(C)C)s2)cc1` belongs “inactive”.
`O=C(O)c1ccccc1C(=O)Nc1ccc(-c2ccccc2)cc1`: the Potency result is “inactive”.
To `Cc1cnc(C(=O)O)c[n+]1[O-]` belongs “inactive”; to `CC=CC[C@@H](C)C(=O)[C@H]1C(=O)N[C@@H](C(C)C)C(=O)N(C)CC(=O)N(C)[C@@H](CC(C)C)C(=O)N[C@@H](C(C)C)C(=O)N(C)[C@@H](CC(C)C)C(=O)N[C@@H](C)C(=O)N[C@H](C)C(=O)N(C)[C@@H](CC(C)C)C(=O)N(C)[C@@H](CC(C)C)C(=O)N(C)[C@@H](C(C)C)C(=O)N1C`, “inactive”; to `CO[C@H]1C[C@@H]2CC[C@@H](C)[C@@](O)(O2)C(=O)C(=O)N2CCCC[C@@H]2C(=O)O[C@H]([C@H](C)C[C@@H]2CC[C@H](OC(=O)C(C)(CO)CO)[C@H](OC)C2)CC(=O)[C@H](C)C=C(C)[C@@H](O)[C@@H](OC)C(=O)[C@H](C)C[C@H](C)C=CC=CC=C1C`, “inactive”.
The entry for `CCCCCNC(=O)N1CCC(CN(Cc2ccc(Cl)cc2)Cc2ccc([N+](=O)[O-])s2)C1` (stereo not given) is “inactive”; for `C[N+]1(C)[C@@H]2CC(OC(=O)[C@H](CO)c3ccccc3)C[C@H]1[C@H]1O[C@@H]12` (stereo not given in full) it is “inactive”.
The entry for `O=C1NC(=O)C(=Cc2ccc(-c3ccc(F)cc3)o2)S1` is “inactive”.

The record behind these values is PubChem BioAssay (NCATS).
